Screens from PubChem.
Shown are actives, neighbours in structure and some others; about 3.7% of the full set was active somewhere.
TIM10 inh = TIM10 yeast growth inhibition. inhibition, % at 10 µM. 1.4% of 330,000 active. S. cerevisiae TIM10 strain growth, BacTiter-Glo luminescence, 24 h. AID 463195;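 active = inhibition of 40% or more at the single tested concentration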;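 note: wild-type TIM10 isogenic control strain grown at permissive 25 °C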
tim10-1 inh = inhibits growth of tim10-1 mutant yeast. S. cerevisiae tim10-1 ts strain growth, BacTiter-Glo, 24 h. inhibition, % at 20 µM. 2.2% of 330,000 active;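 active = inhibition of at least 40%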;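 note: mutant grown at 25 °C; 0% = DMSO wells with yeast and 100% = wells holding no yeast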
PfHsp90 yeast 2 = growth inhibition of yeast expressing Plasmodium Hsp90; AID 504621; S. cerevisiae expressing PfHsp90, BacTiter-Glo ATP, 48 h; yeast lacking PDR1 and PDR3 efflux regulators; inhibition, % at 9.4 µM; 0.32% of 310,000 active;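 active = every replicate shows inhibition above about 80%, whatever the replicate mean, limit read from the data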;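 note: 0% = DMSO neutral controls and 100% = 20 µM radicicol positive controls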
Rce1 inh = yeast Ras-converting enzyme inhibition. Q03530. calls only. 0.27% of 290,000 active. yeast membranes, quenched prenylated peptide cleavage fluorescence;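 active = fall in fluorescence gain of 50% or more versus controls, with final raw signal at or below 3038400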;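 note: plate controls were neutral control wells for no effect and wells lacking membranes for full effect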
Target sequence (Q03530 whole entry, looked up): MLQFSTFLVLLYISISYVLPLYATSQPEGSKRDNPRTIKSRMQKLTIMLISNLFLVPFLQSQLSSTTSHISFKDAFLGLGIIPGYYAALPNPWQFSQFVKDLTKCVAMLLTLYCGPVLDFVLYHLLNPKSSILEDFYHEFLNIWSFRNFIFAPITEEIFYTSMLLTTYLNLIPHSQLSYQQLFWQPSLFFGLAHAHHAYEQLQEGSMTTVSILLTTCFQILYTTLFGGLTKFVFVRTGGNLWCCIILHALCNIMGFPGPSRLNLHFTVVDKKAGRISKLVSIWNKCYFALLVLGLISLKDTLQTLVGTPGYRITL
tim23-1 inh = inhibits growth of tim23-1 mutant yeast. S. cerevisiae tim23-1 growth, BacTiter-Glo luminescence, 24 h. inhibition, % at 20 µM. 1.3% of 330,000 active;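 active = growth inhibition of the mutant yeast at or above 50%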;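 note: temperature-sensitive mutant grown at 25 °C; plate controls were DMSO-treated mutant yeast for no effect and medium wells lacking yeast for full effect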
tim10-1 confirm = confirmation of tim10-1 mutant yeast growth inhibitors; shares compounds with tim10-1 inh; inhibition, % at 20 µM; S. cerevisiae tim10-1 ts strain growth, BacTiter-Glo, 24 h; 56% of 7,400 active;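 active = inhibition of yeast growth at or above a set limit in either of two repeat tests at 20 µM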;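 note: tim10-1 mutant grown at permissive 25 °C to find synthetic lethal compounds; 0% = DMSO yeast wells and 100% = medium wells without yeast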
TIM10 conf = confirmation of TIM10 yeast growth inhibitors | shares compounds with TIM10 inh | S. cerevisiae tim10 strain growth, BacTiter-Glo luminescence, 24 h | inhibition, % at 10 µM | 63% of 4,600 active;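 active = inhibition of yeast growth at or above a set limit in either of two replicates at 10 µM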;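 note: this counterscreen used the strain with wild-type TIM10; 0% = yeast with DMSO and 100% = medium wells lacking yeast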
tim23-1 confirm = confirmation of tim23-1 mutant yeast growth inhibitors; S. cerevisiae tim23-1 growth, BacTiter-Glo luminescence, 24 h; shares compounds with tim23-1 inh; inhibition, % at 20 µM; 83% of 4,400 active;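 active = inhibition above about 39% in either of two replicate wells at 20 µM, limit read from the data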;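 note: temperature-sensitive tim23-1 mutant grown at 25 °C; 0% = DMSO wells with yeast and 100% = medium wells without yeast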
Numbers without * were called inactive.

Results for CCCN(CCC)C(=O)c1cc([N+](=O)[O-])cc2c1-c1ccc([N+](=O)[O-])cc1C2=C(C#N)C#N ?
TIM10 inh: 10.9; tim10-1 inh: 66.7*; Rce1 inh: inactive; tim23-1 inh: 74.2*; tim10-1 confirm: 67.2*; tim23-1 confirm: 74.8*

Results for Cc1nc(Nc2nc3c(c(=O)[nH]2)CCC3)nc2ccccc12 ?
TIM10 inh: 83.4*; tim10-1 inh: 60.3*; PfHsp90 yeast 2: -40.3; Rce1 inh: inactive; tim23-1 inh: 64.1*; tim10-1 confirm: 72.1*; TIM10 conf: 74.8*; tim23-1 confirm: 62.3*

How did CCOc1ccc(Nc2nc(N)c3ccccc3n2)cc1 do in these assays?
TIM10 inh: 46.0*; tim10-1 inh: 62.3*; PfHsp90 yeast 2: 74.7; Rce1 inh: inactive; tim23-1 inh: 56.8*; tim10-1 confirm: 65.4*; TIM10 conf: 49.6*; tim23-1 confirm: 64.7*

Results for CC(=O)/C(=C/c1ccccc1)C(=O)Nc1ccccc1C ?
TIM10 inh: 72.1*; tim10-1 inh: 61.2*; PfHsp90 yeast 2: -83.3; Rce1 inh: inactive; tim23-1 inh: 68.0*; tim10-1 confirm: 52.0*; TIM10 conf: 63.5*; tim23-1 confirm: 53.8*

Results for Cc1ccc(-n2c(=O)c3sccc3n(CC(=O)NC3CCCCC3)c2=O)cc1 ?
TIM10 inh: 15.4; tim10-1 inh: 6.4; PfHsp90 yeast 2: 19.7; Rce1 inh: inactive; tim23-1 inh: 5.8

What do the screens show for `Cc1cc(N2CCCCC2)n2ncc(-c3ccccc3)c2n1`?
TIM10 inh: -10.2; tim10-1 inh: 37.9; PfHsp90 yeast 2: 0.6; Rce1 inh: inactive; tim23-1 inh: 32.4

Results for COc1cc(NC(=O)C2=C(N3CCOCC3)/C(=C\c3ccc(N(C)C)cc3)CCC2)cc(OC)c1OC ?
TIM10 inh: 21.8; tim10-1 inh: 29.8; PfHsp90 yeast 2: 6.8; Rce1 inh: inactive; tim23-1 inh: 26.6

Results for O=[N+]([O-])c1cccc(-c2csc(Nc3ccccc3)n2)c1 ?
TIM10 inh: 64.3*; tim10-1 inh: 50.4*; PfHsp90 yeast 2: -11.2; Rce1 inh: inactive; tim23-1 inh: 85.6*; tim10-1 confirm: 59.0*; TIM10 conf: 65.5*; tim23-1 confirm: 67.2*

Results for Cc1cccc(NC(=S)NC2CCCCC2)n1 ?
TIM10 inh: 49.7*; tim10-1 inh: 41.0*; PfHsp90 yeast 2: -19.0; Rce1 inh: inactive; tim23-1 inh: 52.1*; tim10-1 confirm: 27.6; TIM10 conf: 43.8*; tim23-1 confirm: 49.9*

Results for CC(NC(=O)COC(=O)c1c[nH]c2ccccc12)c1ccccc1 (configuration not stated) ?
TIM10 inh: -4.1; tim10-1 inh: -7.4; tim23-1 inh: 1.6

Results for Cc1ccc(N2C(=O)c3cccc4c(Oc5ccccc5[N+](=O)[O-])ccc(c34)C2=O)c(C)c1 ?
TIM10 inh: 15.2; tim10-1 inh: 7.5; PfHsp90 yeast 2: 6.7; Rce1 inh: inactive; tim23-1 inh: 19.0

How did Cc1ccc(C(=O)NC(=S)NNC(=O)c2ccccc2[N+](=O)[O-])cc1 do in these assays?
TIM10 inh: 46.9*; tim10-1 inh: 46.7*; PfHsp90 yeast 2: -30.7; Rce1 inh: inactive; tim23-1 inh: 61.0*; tim10-1 confirm: 42.5*; TIM10 conf: 61.0*; tim23-1 confirm: 49.2*

What do the screens show for `COc1ccc(-c2n[nH]c(C)c2-c2cnn(-c3ccccc3)c2)c(O)c1`?
TIM10 inh: 50.0*; tim10-1 inh: 51.3*; PfHsp90 yeast 2: 22.6; tim23-1 inh: 59.9*; tim10-1 confirm: 41.7*; TIM10 conf: 44.0*; tim23-1 confirm: 49.8*

What do the screens show for `CC(C)n1ncc2c(C(=O)NCC(=O)Nc3ccccc3Br)cc(C3CC3)nc21`?
TIM10 inh: 7.8; tim10-1 inh: 42.1*; PfHsp90 yeast 2: -0.4; tim23-1 inh: 52.8*; tim10-1 confirm: 25.6; tim23-1 confirm: 44.5*

What do the screens show for `Cc1cc(C(=O)CN2C(=O)c3ccccc3S2(=O)=O)c(C)n1-c1ccccc1`?
TIM10 inh: 24.7; tim10-1 inh: 24.4; PfHsp90 yeast 2: -49.6; Rce1 inh: inactive; tim23-1 inh: 42.9

What do the screens show for `Cc1nc2c3ccccc3n(Cc3ccccc3F)c2s1`?
TIM10 inh: 28.4; tim10-1 inh: 35.3; PfHsp90 yeast 2: -17.0; Rce1 inh: inactive; tim23-1 inh: 16.6

How did CC(C)(C)NC(=O)C(c1ccc(-c2ccccc2)cc1)N(C[C@H]1CC[C@@H]([C@@H]2CC[C@H](CO)O2)O1)C(=O)c1ccccc1F (some centres not stated) do in these assays?
TIM10 inh: -3.2; tim10-1 inh: 19.6; PfHsp90 yeast 2: -5.5; tim23-1 inh: 33.3

What do the screens show for `C/C(=N\NC(=O)c1ccccc1)c1ccc2c(c1)OCO2`?
TIM10 inh: 29.5; tim10-1 inh: 22.3; PfHsp90 yeast 2: 12.2; Rce1 inh: inactive; tim23-1 inh: 26.5

What do the screens show for `CC1CCCCN1c1nc(-c2ccncc2)nc2ccccc12` (configuration not stated)?
TIM10 inh: 52.8*; tim10-1 inh: 47.0*; PfHsp90 yeast 2: 8.0; Rce1 inh: inactive; tim23-1 inh: 53.1*; tim10-1 confirm: 43.5*; TIM10 conf: 41.1*; tim23-1 confirm: 52.8*

How did O=S(=O)(c1ccccc1F)N1CCN(CCOc2ccccc2)CC1 do in these assays?
TIM10 inh: 13.0; tim10-1 inh: 20.2; PfHsp90 yeast 2: 13.3; tim23-1 inh: 38.5

What do the screens show for `CC(=O)c1cccc(NC(=O)Nc2nc(C)cc(C)n2)c1`?
TIM10 inh: 10.5; tim10-1 inh: 22.8; PfHsp90 yeast 2: 25.5; Rce1 inh: inactive; tim23-1 inh: 7.0

Results for O=C(/C=C/c1c(Cl)cccc1Cl)n1cccn1 ?
TIM10 inh: 41.5*; tim10-1 inh: 55.8*; Rce1 inh: inactive; tim23-1 inh: 60.1*; tim10-1 confirm: 56.7*; TIM10 conf: 55.4*; tim23-1 confirm: 85.3*

Results for Nc1nnc(SC2CC(=O)N(c3ccccc3)C2=O)s1 (configuration not stated) ?
TIM10 inh: 29.5; tim10-1 inh: 66.2*; PfHsp90 yeast 2: -7.3; Rce1 inh: inactive; tim23-1 inh: 59.5*; tim10-1 confirm: 53.5*; tim23-1 confirm: 58.1*

What do the screens show for `O=[N+]([O-])c1ccccc1S(=O)(=O)Nc1ccc(S(=O)(=O)Nc2nccs2)cc1`?
TIM10 inh: 51.4*; tim10-1 inh: 61.2*; PfHsp90 yeast 2: -0.7; Rce1 inh: inactive; tim23-1 inh: 63.4*; tim10-1 confirm: 62.8*; TIM10 conf: 54.4*; tim23-1 confirm: 56.0*

How did CSc1nc2ccc(NS(=O)(=O)c3c(Cl)cccc3Cl)cc2s1 do in these assays?
TIM10 inh: 35.4; tim10-1 inh: 42.6*; PfHsp90 yeast 2: -38.1; Rce1 inh: inactive; tim23-1 inh: 51.9*; tim10-1 confirm: 29.8*; tim23-1 confirm: 56.6*
